The values that follow come from PubChem BioAssay AID1508600 (Functional Genomics Laboratory (NCATS/FGL), 2020).

In all, about 53,000 sequences went through this assay and about 3,700 (7%) were called active.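 Rule for the calls: active = gene knockdowns whose robust z-score for IL-1 alpha signal is at least 2 or at most -2, so actives lie on both sides; inactive = the rest.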 The entries come from a sample that favours actives as a whole.

This assay in a line: Components of the Cytosolic LPS Sensing Pathway: Gene Identification via Genome-wide siRNA Screen.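 Note: robust z of the log signal after scaling to non-targeting control siRNA wells of the plate.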 To be noted: RAW264.7 macrophages, IL-1a HTRF, actives lie on both sides, screened at 100 nM (by protocol), cells primed 5 h with Pam3CSK4 first. The essentials: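 Read-out: IL-1a HTRF on supernatant, divided by plate negative-control median ×100, log-transformed and converted to robust z-score. Cells were RAW264.7 given 100 nM siRNA, Pam3CSK4-primed 5 hours, then LipidA-transfected 24 hour.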
For orientation: In TR-FRET formats the signal depends on donor and acceptor labels being close together.
For the sequence GCCAAAGACUCUUAUAAGUTT against Bnc1, the z-score is -0.455 (inactive).

Turning to GCAGAUGAUACCUGGGCAATT against Mtmr14, the z-score is 2.68 (active).

Take CCUUAUCUGGAGUGCGAGATT against Gpr158: the z-score was 0.452 (inactive).

For GGUAUUUAGUAAACACCCATT against Edar, the z-score was 0.413 (inactive).

Consider GGUAGCAUGCUUUUGGUGCTT against Unkl, for which the z-score was 0.329 (inactive).

As to GGAAAUGGAUCCAGAAUAUTT against Smarca1, the z-score is -1.12 (inactive).

Consider GUCUGUCAUUUGUGGAAAUTT against Olfr1495, for which the z-score is -2.17 (active).

As to GGAAGGUGGCUAUUUUAAUTT against Acsl3, the z-score was -0.207 (inactive).

In the case of CCAAUAACUCUAAAUAGGCTT against Trhr, the z-score is 0.308 (inactive).

In the case of GGGACCAAGAAGGAUAACUTT against Flrt1, the z-score is 1.4 (inactive).

Take GCGUGAGCUUAAGAAGCAATT against Leng8: the z-score is 1.46 (inactive).

“GGCGACAAGCAACUUAUAATT against Mgat4c”: the z-score is 3.25 (active).

Regarding GGAAUUAAGUCAUCAGGAATT against Slc6a5, the z-score was -0.763 (inactive).

In the case of CCUUGAGUGAAAGAAUUGATT against Tmprss11d, the z-score is -0.609 (inactive).

In the case of GGACAGAGCCUAGAAAACUTT against Mpdu1, the z-score is -1.15 (inactive).

Regarding GGAUAACAGCAAGCUGGCGTT against Taldo1, the z-score was -0.585 (inactive).

With GCUGGACCCACACAAAAAGTT against Rhbdl3, the z-score is -0.0513 (inactive).

For GCUGAACGAUGACUAUCCCTT against Cryba4, the z-score was 2.2 (active).

On to GGAAGGACUUAAAUGAUGCTT against Rnf187, for which the z-score is -1.18 (inactive).

With CGCAUAAUGGAUGAGAGGATT against Mef2a, the z-score is 0.871 (inactive).

GCUGCUCAAGUUGUGGUGATT against Sord: the z-score is 1.56 (inactive).

On to “GGGUUGAUCCCUUUGAUUCTT against Pld4”, for which the z-score was -0.268 (inactive).

CCGUUUAUUUAUCAGCUGGTT against Spsb4: the z-score was -1.18 (inactive).

In the case of GCUGAAGAGGCGCAUACAUTT against 2610318N02Rik, the z-score was 3.07 (active).

Turning to GCAAAUUGGUCAUCGACUGTT against Alg1, the z-score is 0.0456 (inactive).

As for GCUUCAACAGUAAUAAUCGTT against Adamtsl1, the z-score was 2.75 (active).

In the case of GGCAAAAGGGACAAAAACUTT against Gadd45a, the z-score is -1.64 (inactive).

Regarding GGAGAACCCUUAUGUGACATT against Pik3ca, the z-score was -1.91 (inactive).

As to CCUGUGCUCUUAUUAUCAATT against Rpp14, the z-score was 0.693 (inactive).

With “GCCAUAUCAACUCAGAUCATT against Ssh2”, the z-score is 5.04 (active).

For the sequence GGAAAACAACAUGAUCGUGTT against Nadk, the z-score is -0.137 (inactive).

Consider GGAAGCUUACAUUGUGAAGTT against Unc5c, for which the z-score was -0.735 (inactive).

As to GGCAUACCGAAAGUUAGCCTT against Dnaja2, the z-score was -0.724 (inactive).

For GCAAGAUUUAUCCCAGUCGTT against Rnf2, the z-score was -1.83 (inactive).

On to GGACUUCUCUGUGAAGAUGTT against Ctsf, for which the z-score is -0.129 (inactive).

Turning to CCACCAGAAUCCUAACACATT against Nucb2, the z-score is 2.55 (active).

As to CCUAAGUACUGUAAGAAUATT against Mycn, the z-score was 0.506 (inactive).

On to GGUGAUGUAUAUUGAGUCUTT against Sdcbp2, for which the z-score is 0.149 (inactive).

For GGCUGGAUGUCAGAUUGCATT against Olfr1389, the z-score was -1.38 (inactive).

Take GGCAUAUUGUUUCAUUUUGTT against Rlbp1: the z-score is -1.19 (inactive).

As for GGCCUUUGGUACAUGUAGUTT against Olfr692, the z-score was 0.557 (inactive).

Turning to CCAAAUGCUUAUCUCUACATT against Dock6, the z-score was 0.00388 (inactive).

In the case of GCCCUCUGUGAGUAGUAAUTT against Shroom3, the z-score is 0.603 (inactive).

For CCAAUUUGACCCAUACUAUTT against Crtc2, the z-score was 1.61 (inactive).

As to GGUGCAUGGAAAAAAAUUATT against Neil2, the z-score is -0.691 (inactive).

On to GCACCAGUCGAAUCCUCAATT against Gpr137, for which the z-score is -1.46 (inactive).

In the case of GUUCUUCUCUGUUGGUGCUTT against Vmn1r24, the z-score is -2.12 (active).

Regarding CCUCAUUUCCAAACUCAAATT against Fbxw13, the z-score is -0.491 (inactive).

For GGCAAUCCAGGCAAUAUCATT against C1qa, the z-score was -0.808 (inactive).

Turning to AGUCAAGACCCAUAGAAAATT against Ociad2, the z-score is -1.87 (inactive).

As to GGUAAUACAACUGAGAACUTT against Zfp2, the z-score is 0.39 (inactive).

In the case of CCCACCAGUAAGGAGUUCATT against Dido1, the z-score was -0.177 (inactive).

In the case of GCAUUAUGUCAGUAGCUCATT against Snrpb, the z-score is -3.47 (active).

In the case of CCUACUUCCGAGGUUUCUUTT against Ifnz, the z-score was -0.493 (inactive).

GCAAGACGCACUGUUACUGTT against Fam214a: the z-score is 0.196 (inactive).

For GCCUGAGAUCGUGAACACUTT against Ccdc159, the z-score was -0.0179 (inactive).

Regarding GGACUGUCAUCUUCCUCAGTT against Ston2, the z-score is -2.97 (active).

With “GGUUGGAAUUGUGCAAUAATT against Fbxo48”, the z-score was 0.164 (inactive).

Take GGAUCACACUAGUAUUUUCTT against Sertad2: the z-score is -0.923 (inactive).

For the sequence GGCAACUUUAUACACAAACTT against Vmn1r13, the z-score is -0.283 (inactive).

Turning to GGCAAGUCUAAAAUACAUUTT against St6galnac4, the z-score is -0.439 (inactive).

Consider CGACGAAGUGGUCGGAAUUTT against Cryzl1, for which the z-score is 2.1 (active).

Take GGAGCUUGACAUUCUGGAATT against Tmco4: the z-score was 0.766 (inactive).

For the sequence CGGCAAUUUGAGUUGAAAATT against Ppp1r2-ps9, the z-score was -0.571 (inactive).

As for GCACGAGACACUUUUCAUUTT against Dnajb5, the z-score is -0.0852 (inactive).

As for GCAAGGAGUUUAUGUGAGUTT against Olfr170, the z-score is 0.297 (inactive).

For the sequence GGUUCUUUGGAAUGCUUUUTT against Myl12a, the z-score is 2.76 (active).

GGUGGUUGAAGAAAUGGCUTT against Timm8a1: the z-score was -0.364 (inactive).

Regarding GACUAACCAGAUGAAAGUCTT against Vmn1r11, the z-score is -0.66 (inactive).
